Test results from PubChem BioAssay AID624255 (Broad Institute, 2012).
Screen size: about 77,000 compounds; about 4,600 (6%) were called active. Not shown: some 1% with an inconclusive outcome. This excerpt belongs to a sample that is enriched for actives. Unmarked numbers belong to inactive results.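 The calls were made as follows: active = mean inhibition above about 93%, with at least 55% of replicates each passing it (limit read from the data, passing the limit was not always enough); inconclusive = only one of those two conditions holds; inactive = neither condition holds.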

assay: growth inhibition of T. cruzi in host fibroblasts – cell-based, beta-gal Tulahuen parasites, NIH3T3 host, luminescence, primary screen (AID 624255); details: T. cruzi beta-gal in NIH3T3, GalScreen luminescence, 90 h; at 8.34 µM; stronger effect = higher value

Q: With C[C@@H]1CN([C@H](C)CO)S(=O)(=O)c2ccc(C#CC(C)(C)O)cc2O[C@@H]1CN(C)Cc1ccccc1 as the compound, how does the inhibition read?
A: 34.1%

Q: Which inhibition does the source give for COc1ccccc1C(=O)Nc1ccc2c(c1)C(=O)N(C)C[C@@H](OC)[C@@H](C)CN(CC1CC1)[C@@H](C)CO2 here?
A: 21.2%

Q: Which inhibition does the source give for C/C=C/c1ccc([C@H]2[C@@H](CO)N(C(=O)Cc3ccncc3)[C@@H]2CNC(C)=O)cc1 here?
A: 13.1%

Q: For C[C@@H]1CCCCO[C@@H](CN(C)CC2CC2)[C@@H](C)CN([C@H](C)CO)C(=O)c2cc(NC(=O)Nc3cccc4ccccc34)ccc2O1, which inhibition is on record?
A: 86.5%

Q: For C[C@@H]1CN([C@H](C)CO)C(=O)c2cccc(NS(=O)(=O)c3cn(C)cn3)c2O[C@H]1CN(C)CC1CC1, which inhibition is on record?
A: 27.4%

Q: With C[C@@H]1CN([C@@H](C)CO)C(=O)c2cc(NC(=O)C3CCCCC3)ccc2O[C@@H](C)CCCCO[C@@H]1CN(C)Cc1ccc(C(=O)O)cc1 as the compound, how does the inhibition read?
A: 15.2%

Q: Which inhibition does the source give for CNC[C@@H]1Oc2cc(-c3ccccc3OC)ccc2S(=O)(=O)N([C@@H](C)CO)C[C@H]1C here?
A: 42.1%

Q: With COc1ccc(CN(C)C[C@@H]2Oc3ccc(NS(=O)(=O)c4ccc(OC)cc4)cc3C(=O)N([C@H](C)CO)C[C@H]2C)cc1 as the compound, how does the inhibition read?
A: 0.955%

Q: Which inhibition does the source give for Cc1ccc(S(=O)(=O)N(C)C[C@@H]2Oc3c(NC(=O)c4nc5ccccc5s4)cccc3C(=O)N([C@H](C)CO)C[C@@H]2C)cc1 here?
A: 110% (active)

Q: With C[C@H](CO)N1C[C@H](C)[C@H](CN(C)Cc2cccnc2)Oc2cc(C#CC3CCCC3)ccc2S1(=O)=O as the compound, how does the inhibition read?
A: 97.8% (active)

Q: With C[C@H](NC(=O)C[C@H]1CC[C@H]2[C@@H](COC[C@H](O)CN2C(=O)Nc2cc(Cl)cc(Cl)c2)O1)c1ccccc1 as the compound, how does the inhibition read?
A: 20.2%

Q: For O=C(C[C@H]1CC[C@@H]2[C@H](COC[C@@H](O)CN2Cc2cccc(-c3ccncc3)c2)O1)N1CCOCC1, which inhibition is on record?
A: 65.1%

Q: For CC(C)(C)[S@](=O)N1Cc2cc(C(=O)N3CCCCC3)nc(-c3cccc(-c4ccccc4F)c3)c2[C@@H]1CCO, which inhibition is on record?
A: 23.3%

Q: With Cc1cc(C(=O)Nc2ccc3c(c2)C(=O)N(C)[C@@H]2CC[C@H](CC(=O)NC4CCCC4)O[C@@H]2CO3)no1 as the compound, how does the inhibition read?
A: -62.2%

Q: With N#C[C@@H]1[C@@H](c2ccccc2)[C@@H](CO)N1C(=O)Cc1ccccc1 as the compound, how does the inhibition read?
A: 105% (active)

Q: For C[C@@H]1CN([C@H](C)CO)C(=O)c2cc(NC(=O)Cc3ccccc3)ccc2O[C@@H](C)CCCCO[C@H]1CN(C)C(=O)Cc1ccccc1, which inhibition is on record?
A: -33.3%

Q: With C[C@H]1CN([C@@H](C)CO)C(=O)c2cccc(NS(=O)(=O)c3cn(C)cn3)c2O[C@H]1CN(C)C(=O)Nc1ccc2c(c1)OCO2 as the compound, how does the inhibition read?
A: -234%

Q: For C[C@@H]1CN([C@H](C)CO)S(=O)(=O)c2ccc(/C=C/c3ccccc3)cc2O[C@@H]1CN(C)Cc1ccccc1, which inhibition is on record?
A: 81.9%

Q: Which inhibition does the source give for Cc1ccccc1S(=O)(=O)N[C@H]1CC[C@@H](CCn2cc(Cc3ccccc3)nn2)O[C@H]1CO here?
A: -21.8%

Q: With CC(C)(C)[S@@](=O)N1Cc2cc(C(=O)NCc3ccc4c(c3)OCO4)nc(-c3cccc(-c4ccccc4)c3)c2[C@H]1CCO as the compound, how does the inhibition read?
A: 99.7% (active)

Q: With C[C@@H]1CN([C@@H](C)CO)C(=O)c2cccc(NC(=O)c3cnccn3)c2O[C@H]1CN(C)Cc1ccc(C(=O)O)cc1 as the compound, how does the inhibition read?
A: -4.45%

Q: For CN(C)C(=O)c1ccc(-c2ccc([C@@H]3[C@H](CO)N4CCCCN(S(C)(=O)=O)C[C@@H]34)cc2)cc1, which inhibition is on record?
A: 103% (active)

Q: With COc1ccc(S(=O)(=O)N2CCCCN3[C@H](CO)[C@@H](c4ccc(C#CC(C)C)cc4)[C@H]3C2)cc1 as the compound, how does the inhibition read?
A: 106% (active)

Q: For O=C(Nc1ccccc1)[C@@H]1[C@@H](CO)[C@@H]2Cn3c(cccc3=O)[C@@H]2N1C(=O)C1CC1, which inhibition is on record?
A: 90.7%

Q: Which inhibition does the source give for C[C@@H]1CN([C@H](C)CO)S(=O)(=O)c2ccc(C#CCN(C)C)cc2O[C@@H]1CN(C)C here?
A: -35.4%

Q: Which inhibition does the source give for COc1ccc(S(=O)(=O)N(C)C[C@@H]2OCCCC[C@H](C)Oc3ccc(NC(=O)NC4CCCCC4)cc3C(=O)N([C@H](C)CO)C[C@H]2C)cc1 here?
A: 94%

Q: With CCNC(=O)Nc1ccc2c(c1)C(=O)N(C)[C@@H]1CC[C@@H](CC(=O)NCCOC)O[C@@H]1CO2 as the compound, how does the inhibition read?
A: 4.1%

Q: With CN(C)C(=O)C[C@@H]1C[C@@H]2c3cc(NC(=O)c4ccc5c(c4)OCO5)ccc3O[C@@H]2[C@H](CO)O1 as the compound, how does the inhibition read?
A: -59.5%

Q: Which inhibition does the source give for CO[C@@H]1CN(C)C(=O)c2cc(NC(=O)c3cccc(F)c3)ccc2OC[C@H](C)N(C)C[C@@H]1C here?
A: 13.5%

Q: With COc1ccc(-c2cnc3c(c2)C(=O)N([C@H](C)CO)C[C@H](C)[C@H](CN(C)S(=O)(=O)c2ccccc2)O3)cc1 as the compound, how does the inhibition read?
A: 37.7%

Q: With Cn1cnc(S(=O)(=O)N2CC[C@@H]3[C@H]2c2cc(C#Cc4cccc(F)c4)ccc2N[C@@H]3CO)c1 as the compound, how does the inhibition read?
A: -22.2%

Q: With O=C(NCc1cccc(F)c1)[C@H]1[C@H](CO)[C@H]2Cn3c(cccc3=O)[C@@H]1N2 as the compound, how does the inhibition read?
A: 23.3%

Q: With C[C@@H]1CCCCO[C@@H](CN(C)C(=O)Cc2ccccc2)[C@@H](C)CN([C@@H](C)CO)C(=O)c2cc(NC(=O)c3ccccc3)ccc2O1 as the compound, how does the inhibition read?
A: 60.5%

Q: For O=C(C[C@@H]1CC[C@H]2[C@@H](COC[C@H](O)CN2C(=O)Nc2ccc(Cl)cc2)O1)NCC1CC1, which inhibition is on record?
A: 9.76%

Q: With C[C@@H]1CN([C@@H](C)CO)C(=O)c2cc(C#CC(C)(C)O)cnc2O[C@@H]1CN(C)C(=O)C1CCOCC1 as the compound, how does the inhibition read?
A: -1.59%

Q: With COc1cccc(NC(=O)Nc2ccc3c(c2)C(=O)N(C)[C@@H]2CC[C@@H](CC(=O)NCCc4ccccc4)O[C@H]2CO3)c1 as the compound, how does the inhibition read?
A: 52.2%

Q: For O=C(C[C@@H]1CC[C@H]2[C@@H](COC[C@@H](O)CN2C(=O)c2ccc3c(c2)OCO3)O1)NC1CCCC1, which inhibition is on record?
A: 27%

Q: Which inhibition does the source give for COCC(=O)N1CCCCN2[C@H](CO)[C@H](c3ccc(-c4ccc(OC)cc4)cc3)[C@H]2C1 here?
A: 46.5%

Q: With C[C@H](CO)N1C[C@H](C)[C@@H](CN(C)Cc2ccccc2)Oc2ccc(NC(=O)Nc3ccc4c(c3)OCO4)cc2C1=O as the compound, how does the inhibition read?
A: 8.73%

Q: Which inhibition does the source give for CC(C)CC#Cc1ccc2c(c1)O[C@H](CN(C)Cc1ccncc1)[C@H](C)CN([C@H](C)CO)S2(=O)=O here?
A: 118% (active)

Q: Which inhibition does the source give for CN1c2ccc(-c3ccccc3)cc2[C@@H]2[C@@H](CCN2C(=O)NC2CCCC2)[C@H]1CO here?
A: 6.51%

Q: Which inhibition does the source give for CCCNC(=O)[C@H]1[C@H](CO)[C@H]2Cn3c(ccc(-c4cccc(F)c4)c3=O)[C@@H]1N2C(=O)CC here?
A: 1.74%

Q: With O=C(Nc1cc(Cl)cc(Cl)c1)N[C@H]1CC[C@@H](CCNS(=O)(=O)c2cccc(F)c2)O[C@H]1CO as the compound, how does the inhibition read?
A: 117% (active)
